Compound activity as filed in PubChem BioAssay.
A selection: hits, their analogues and other compounds. The true share with any hit is near 1.7%.
SARS 3CLpro inh = SARS-CoV 3CLpro protease inhibitors, primary screen, biochemical, quenched FRET | recombinant SARS-CoV 3CLpro, quenched FRET peptide cleavage | inhibition, % at 6 µM | hit rate 0.14% among 290,000 | AID 1706, 2009; in the data active = inhibition above about 12%
PfHsp40 yeast = rescue of yeast from PfHsp40 toxicity, primary screen, S. cerevisiae, ATP luminescence. S. cerevisiae expressing PfHsp40, growth rescue. growth rescue, % at 12.5 µM. hit rate 0.68% among 340,000. AID 504582, 2011; in the data active = growth rescue above about 28%, passing the limit was not always enough;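 note: yeast W303a lacking pdr1 and pdr3 grown in galactose medium; growth measured after three days at 30 °C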
Vc quorum ag = inducers of Vibrio cholerae quorum light production without autoinducers, primary screen, BH1578 luxS cqsA deficient, single point; hit rate 0.16% among 350,000; V. cholerae BH1578 lux reporter, luminescence, 6 h; activation, % at 18.7 µM; in the data active = activation mostly above about 9.7%, no sharp cut-off
DUSP3 inh = VHR1 phosphatase inhibitors, primary screen, biochemical, absorbance, uHTS | recombinant VHR phosphatase, pNPP absorbance | hit rate 0.52% among 290,000 | inhibition, % at 13.3 µM | Dual specificity protein phosphatase 3 (Homo sapiens), P51452; in the data active = inhibition above about 50%
Target sequence (P51452 whole entry, looked up): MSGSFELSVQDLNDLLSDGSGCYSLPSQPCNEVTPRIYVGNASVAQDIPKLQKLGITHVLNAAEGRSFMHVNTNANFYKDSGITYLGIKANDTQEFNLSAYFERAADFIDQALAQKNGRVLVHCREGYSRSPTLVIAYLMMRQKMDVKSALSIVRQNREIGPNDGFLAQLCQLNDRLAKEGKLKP
BJeLR lethal = MLPCN primary cell-based screen for lethality selective to Ras in HRASV12 cells | inhibition, % (no concentration beside the values) | BJeLR (HRASV12) viability, CellTiter-Glo ATP luminescence, 48 h | hit rate 0.17% among 300,000; in the data active = inhibition above about 50%
MazEF act = activators of E. coli MazEF toxin-antitoxin RNase, primary screen, biochemical, fluorescence, uHTS; Endoribonuclease toxin MazF (Escherichia coli (strain K12)), P0AE70; FAM/BHQ RNA-DNA oligo cleavage fluorescence, 5 h; activation, % at 20 µM; hit rate 0.32% among 350,000; AID 504720, 2011; in the data active = activation above about 50%
Target sequence (P0AE70 whole entry, looked up): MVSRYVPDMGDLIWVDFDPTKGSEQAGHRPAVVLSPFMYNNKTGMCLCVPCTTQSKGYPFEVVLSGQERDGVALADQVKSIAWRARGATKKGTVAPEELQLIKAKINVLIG
The depositor's hits bear a star; i = inactive; . = no result shown.

SMILES	SARS 3CLpro inh	PfHsp40 yeast	Vc quorum ag	DUSP3 inh	BJeLR lethal	MazEF act
C(=N\Nc1nc2ccccc2[nH]1)/c1ccccn1	-3	-1	0	37	54*	0
Cc1ccc2c(CN3CCC(C)CC3)cc(=O)oc2c1C	-2	0	3	53*	4	0
CC(=O)N1CCc2cc(S(=O)(=O)NC(Cc3ccccc3)C(=O)O)ccc21 (configuration not stated)	3	0	0	-31	2	8
O=C1CCCc2cc3c(cc21)CCCC3	.	33*	i	.	.	-8
Nc1c(C(=O)Nc2ccc(S(=O)(=O)N3CCCC3)cc2)sc2nc3cc4c(cc3cc12)CCC4	1	0	i	51*	7	57*
CC(=O)c1ccc(NC(=O)c2ccc3nc(C)sc3c2)cc1	-10	3	0	31	-3	13
O=C(Cn1ncc2c([nH]c3ccccc32)c1=O)N1CCN(c2ccccc2F)CC1	2	0	0	-12	11	4
c1ccc(CSC2=NNC(c3ccccn3)S2)cc1 (configuration not stated)	-1	93*	-1	10	6	6
Cc1ccc(C)c(NC(=S)NNC(=O)c2csc3c2CCCC3)c1	1	42*	0	29	4	-1
COc1ccc(OCCOC(=O)c2cc(S(=O)(=O)N3CCOCC3)c(Cl)cc2Cl)cc1	.	0	-1	.	3	-18
Cc1[nH]c2ccccc2c1/C=C(\C#N)C(=O)NCc1ccccc1	1	0	-1	-5	-11	106*
CCN1CCN(CCNC(=O)c2ccc(/C=C3/Sc4ccccc4N(Cc4ccccc4C)C3=O)cc2)CC1	-1	-2	-3	24	76*	-26
Cc1cc(N2CCN(C)CC2)nc2ccc(NC(=S)NCCN3CCc4ccccc4C3)cc12	-2	49*	i	27	32	17
Clc1ccccc1OCc1nc(-c2ccncc2)no1	0	2	0	-4	.	0
COc1ccc(C=C2c3ccccc3C(=O)c3ccccc32)c(OC)c1	-2	0	-1	25	53*	.
N#C/C(=C\c1cn(Cc2ccc(C#N)cc2)c2ccccc12)C(=O)NCc1cccs1	6	0	0	-10	-5	55*
O=C(O)CCC(=O)c1ccc2sc3ccccc3c2c1	.	122*	-1	.	.	1
Cc1cc2oc(=O)cc(CN3CCOCC3)c2cc1C	-2	-2	0	31	-23	2
O=[N+]([O-])c1cc(C(F)(F)F)ccc1NCCc1c[nH]c2ccc(O)cc12	0	484*	-4	-7	-2	18
COC(=O)C1=Nc2ccccc2/C1=C\c1c(O)n(C)c(=O)n(C)c1=O	1	.	i	34	1	-13
CC1(c2ccccc2)NC(=O)N(CC(=O)Nc2ccccc2C(=O)NC2CC2)C1=O (configuration not stated)	-3	-1	2	16	2	-5
CC(=O)Oc1ccc2c(c1)O/C(=C\c1ccncc1)C2=O	1	0	-1	21	-11	-617
O=C1Nc2ccc(Br)cc2C12NNc1ccccc1O2 (configuration not stated)	8	2	i	24	-17	84*
O=C(NCc1ccc(F)cc1)c1cc(C2CCCN(C(=O)CCCc3ccccc3)C2)on1 (configuration not stated)	.	.	i	.	.	.
CCC(=O)Oc1ccc2c(c1)O/C(=C\c1ccco1)C2=O	-4	1	0	-3	-6	691*
CCCc1cc(N2CCCC2)n2nc(C)c(-c3ccccc3)c2n1	-2	1	9	13	4	7
O=C(O)c1ccc2ccc3ccccc3c2c1	.	.	-1	.	0	1
Cc1cc(C(=O)N/N=C/c2cc(Cl)cc([N+](=O)[O-])c2O)n[nH]1	1	0	-4	8	3	7
